# In the supplement of paper PMC10037445:
# Values joined by “and” are separate entries in the source; they are usually repeats but may differ in a detail not shown here. Equal values may be shown once. The full ranking holds about 2,900 compounds; the median of “NF-kB SEAP reporter activity, fold change vs agonist alone” is about 0.99, and the highest 2% start at about 2.6. The list comes from a sample in which the highest values are over-represented; it also holds similar structures and randomly drawn compounds.
# How the values were obtained:
# [1] = system: RAW-Dual; assay: NF-kB SEAP reporter activity, fold change vs agonist alone; cytotoxicity flag (confluency mask): not cytotoxic; higher = enhanced NF-kB activity
# Method in brief: (§1)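 RAW-Dual macrophages (50,000 cells/well in DMEM, 384-well plates) received 50 nL of library stock by pin tool, then a PRR agonist 1 h later, and were kept at 37 °C, 5% CO2. After 20 hours, supernatant was read for IRF by QuantiLuc luminescence and for NF-κB by QuantiBlue absorbance at 620 nm. Reporter activity is fold change over agonist-alone wells. Cytotoxic wells had IncuCyte confluency below 70% of agonist controls in both mask sets.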
# [2] = system: RAW-Dual; assay: NF-kB SEAP reporter activity, fold change vs agonist alone; higher = enhanced NF-kB activity; conditions: library stock concentration (final ~1000-fold dilution): 10 mM
# Method in brief: as §1
# [3] = system: RAW-Dual; assay: NF-kB SEAP reporter activity, fold change vs agonist alone; cytotoxicity flag (confluency mask): cytotoxic (confluency <70% of control); higher = enhanced NF-kB activity
# Method in brief: as §1
# [4] = agonist: ODN 1826 (TLR9) 0.5 ug/mL
# [5] = agonist: Pam2CSK4 (TLR2/6) 0.1 ug/mL
# [6] = agonist: Pam3CSK4 (TLR2/1) 0.1 ug/mL
# [7] = cytotoxicity flag (confluency mask): not cytotoxic, agonist: Imiquimod (TLR7) […]
# [8] = cytotoxicity flag (confluency mask): not cytotoxic, agonist: MPLA (TLR4) […]
# [9] = cytotoxicity flag (confluency mask): cytotoxic (confluency <70% of control), agonist: Imiquimod (TLR7) […]
# [10] = cytotoxicity flag (confluency mask): cytotoxic (confluency <70% of control), agonist: MPLA (TLR4) […]
smiles,measurement,setting,value
CCN(CC)C(=O)Nc1ccc(OCC(O)CNC(C)(C)C)c(C(C)=O)c1.Cl (configuration not stated) (library stock concentration (final ~1000-fold dilution): 10 mM),NF-kB SEAP reporter activity,[1]; agonist: LPS (TLR4) 0.1 ug/mL,3.5
same,NF-kB SEAP reporter activity,[1]; [4],2.46
same,NF-kB SEAP reporter activity,[1]; [5],1.6
same,NF-kB SEAP reporter activity,[1]; [6],3.15
CCCC(=O)Nc1ccc(OCC(O)CNC(C)C)c(C(C)=O)c1.Cl (configuration not stated) (library stock concentration (final ~1000-fold dilution): 10 mM),NF-kB SEAP reporter activity,[1]; agonist: LPS (TLR4) 0.1 ug/mL,1.54
same,NF-kB SEAP reporter activity,[1]; [4],1.08
same,NF-kB SEAP reporter activity,[1]; [5],1.11
same,NF-kB SEAP reporter activity,[1]; [6],1.16
CC(C)(C)NCC(O)COc1cccc2c1CCC(=O)N2.Cl (configuration not stated),NF-kB SEAP reporter activity,[2]; [7],1.02
same,NF-kB SEAP reporter activity,[2]; [8],1.07
CCCC(=O)Nc1ccc(OCC(O)CNC(C)C)c(C(C)=O)c1.Cl (configuration not stated),NF-kB SEAP reporter activity,[2]; [7],1
same,NF-kB SEAP reporter activity,[2]; [8],1.08
CCN(CC)C(=O)Nc1ccc(OCC(O)CNC(C)(C)C)c(C(C)=O)c1.Cl (configuration not stated),NF-kB SEAP reporter activity,[2]; [7],2.4
same,NF-kB SEAP reporter activity,[2]; [8],2.24
CC(C)(C)NCC(O)COc1cccc2c1CCC(=O)N2.Cl (configuration not stated) (library stock concentration (final ~1000-fold dilution): 10 mM),NF-kB SEAP reporter activity,[1]; agonist: LPS (TLR4) 0.1 ug/mL,1.11
same,NF-kB SEAP reporter activity,[1]; [4],1.05
same,NF-kB SEAP reporter activity,[1]; [5],1.04
same,NF-kB SEAP reporter activity,[1]; [6],1.11
Cl.N=c1ccn2c(n1)OC1C(O)C(CO)OC12 (configuration not stated) (library stock concentration (final ~1000-fold dilution): 10 mM),NF-kB SEAP reporter activity,[1]; agonist: LPS (TLR4) 0.1 ug/mL,1.33
same,NF-kB SEAP reporter activity,[1]; [4],1.89
same,NF-kB SEAP reporter activity,[1]; [5],1.4
same,NF-kB SEAP reporter activity,[1]; [6],1.83
Cl.N=c1ccn2c(n1)OC1C(O)C(CO)OC12 (configuration not stated),NF-kB SEAP reporter activity,[2]; [7],1.8
same,NF-kB SEAP reporter activity,[2]; [8],1.42
Brc1ccc(CCCCn2ccnc2)cc1 (library stock concentration (final ~1000-fold dilution): 10 mM),NF-kB SEAP reporter activity,[1]; agonist: LPS (TLR4) 0.1 ug/mL,0.672 and 0.736
same,NF-kB SEAP reporter activity,[1]; [4],0.566 and 0.595
same,NF-kB SEAP reporter activity,[1]; [5],0.493 and 0.552
same,NF-kB SEAP reporter activity,[1]; [6],0.585 and 0.645
CN(C)C(=O)CCSC(SCCC(=O)O)c1cccc(C=Cc2ccc3ccc(Cl)cc3n2)c1 (configuration not stated),NF-kB SEAP reporter activity,[2]; [7],0.973
same,NF-kB SEAP reporter activity,[2]; [8],1.05
CN(C)C(=O)CCSC(SCCC(=O)O)c1cccc(C=Cc2ccc3ccc(Cl)cc3n2)c1 (configuration not stated) (library stock concentration (final ~1000-fold dilution): 10 mM),NF-kB SEAP reporter activity,[1]; agonist: LPS (TLR4) 0.1 ug/mL,1.5
same,NF-kB SEAP reporter activity,[1]; [4],1.12
same,NF-kB SEAP reporter activity,[1]; [5],0.936
same,NF-kB SEAP reporter activity,[1]; [6],0.945
Cc1cc(N2CCOCC2)cc2[nH]c(-c3c(NCC(O)c4cccc(Cl)c4)cc[nH]c3=O)nc12 (configuration not stated),NF-kB SEAP reporter activity,[2]; [7],2.06
same,NF-kB SEAP reporter activity,[2]; [8],0.802
CNC(=O)c1ccccc1Nc1nc(Nc2ccc(N3CCOCC3)cc2OC)ncc1Cl (library stock concentration (final ~1000-fold dilution): 10 mM),NF-kB SEAP reporter activity,[1]; agonist: LPS (TLR4) 0.1 ug/mL,0.332
same,NF-kB SEAP reporter activity,[1]; [4],0.296
same,NF-kB SEAP reporter activity,[1]; [5],0.134
same,NF-kB SEAP reporter activity,[1]; [6],0.246
CNC(=O)c1ccccc1Nc1nc(Nc2ccc(N3CCOCC3)cc2OC)ncc1Cl,NF-kB SEAP reporter activity,[2]; [7],0.466
same,NF-kB SEAP reporter activity,[2]; [8],0.594
Cc1cc(N2CCOCC2)cc2[nH]c(-c3c(NCC(O)c4cccc(Cl)c4)cc[nH]c3=O)nc12 (configuration not stated) (library stock concentration (final ~1000-fold dilution): 10 mM),NF-kB SEAP reporter activity,[1]; agonist: LPS (TLR4) 0.1 ug/mL,0.682
same,NF-kB SEAP reporter activity,[1]; [4],3.16
same,NF-kB SEAP reporter activity,[1]; [5],0.436
same,NF-kB SEAP reporter activity,[1]; [6],0.595
Cc1cc(N2CCOCC2)ccc1Nc1nc(NC2CCCCC2)c2nc[nH]c2n1,NF-kB SEAP reporter activity,[2]; [7],0.925
same,NF-kB SEAP reporter activity,[2]; [8],1.04
Cc1cc(N2CCOCC2)ccc1Nc1nc(NC2CCCCC2)c2nc[nH]c2n1 (library stock concentration (final ~1000-fold dilution): 10 mM),NF-kB SEAP reporter activity,[1]; agonist: LPS (TLR4) 0.1 ug/mL,1.44
same,NF-kB SEAP reporter activity,[1]; [4],0.814
same,NF-kB SEAP reporter activity,[1]; [5],1
same,NF-kB SEAP reporter activity,[1]; [6],0.926
Cl.NC12CC3CC(CC(C3)C1)C2 (library stock concentration (final ~1000-fold dilution): 10 mM),NF-kB SEAP reporter activity,[1]; agonist: LPS (TLR4) 0.1 ug/mL,1.03
same,NF-kB SEAP reporter activity,[1]; [4],0.798
same,NF-kB SEAP reporter activity,[1]; [5],0.873
same,NF-kB SEAP reporter activity,[1]; [6],1.02
Cl.NC12CC3CC(CC(C3)C1)C2,NF-kB SEAP reporter activity,[2]; [7],0.884
same,NF-kB SEAP reporter activity,[2]; [8],1.08
Nc1ccccc1NC(=O)c1ccc(CNc2nccc(-c3cccnc3)n2)cc1 (library stock concentration (final ~1000-fold dilution): 10 mM),NF-kB SEAP reporter activity,[3]; agonist: LPS (TLR4) 0.1 ug/mL,5.7
same,NF-kB SEAP reporter activity,[3]; [4],3.2
same,NF-kB SEAP reporter activity,[3]; [5],0.984
same,NF-kB SEAP reporter activity,[3]; [6],1.9
Nc1ccccc1NC(=O)c1ccc(CNC(=O)OCc2cccnc2)cc1,NF-kB SEAP reporter activity,[2]; [7],0.921
same,NF-kB SEAP reporter activity,[2]; [8],1.06
Nc1ccccc1NC(=O)c1ccc(CNc2nccc(-c3cccnc3)n2)cc1,NF-kB SEAP reporter activity,[2]; [9],2.7
same,NF-kB SEAP reporter activity,[2]; [10],2.58
Cc1ccc(NC(=O)c2ccc(CN3CCN(C)CC3)cc2)cc1Nc1nccc(-c2cccnc2)n1,NF-kB SEAP reporter activity,[2]; [7],1.31
same,NF-kB SEAP reporter activity,[2]; [8],1.69
Cc1ccc(NC(=O)c2ccc(CN3CCN(C)CC3)cc2)cc1Nc1nccc(-c2cccnc2)n1 (library stock concentration (final ~1000-fold dilution): 10 mM),NF-kB SEAP reporter activity,[1]; agonist: LPS (TLR4) 0.1 ug/mL,1.23
same,NF-kB SEAP reporter activity,[1]; [4],0.212
same,NF-kB SEAP reporter activity,[1]; [5],1.55
same,NF-kB SEAP reporter activity,[1]; [6],1.42
Nc1ccccc1NC(=O)c1ccc(CNC(=O)OCc2cccnc2)cc1 (library stock concentration (final ~1000-fold dilution): 10 mM),NF-kB SEAP reporter activity,[1]; agonist: LPS (TLR4) 0.1 ug/mL,1.22
same,NF-kB SEAP reporter activity,[1]; [4],1.02
same,NF-kB SEAP reporter activity,[1]; [5],1.07
same,NF-kB SEAP reporter activity,[1]; [6],1.14
O=P(O)(O)Oc1cccc2ccccc12,NF-kB SEAP reporter activity,[2]; [8],1.08
O=P(O)(O)Oc1cccc2ccccc12 (library stock concentration (final ~1000-fold dilution): 10 mM),NF-kB SEAP reporter activity,[1]; agonist: LPS (TLR4) 0.1 ug/mL,1.05
same,NF-kB SEAP reporter activity,[1]; [4],0.917
same,NF-kB SEAP reporter activity,[1]; [5],1.16
same,NF-kB SEAP reporter activity,[1]; [6],0.879
O=C(/C=C/c1cncc(F)c1)c1c(-c2ccccc2)c2cc(Cl)ccc2[nH]c1=O (library stock concentration (final ~1000-fold dilution): 10 mM),NF-kB SEAP reporter activity,[3]; agonist: LPS (TLR4) 0.1 ug/mL,0.257
same,NF-kB SEAP reporter activity,[3]; [4],0.212
same,NF-kB SEAP reporter activity,[3]; [5],0.0981
same,NF-kB SEAP reporter activity,[3]; [6],0.253
O=C(/C=C/c1cncc(F)c1)c1c(-c2ccccc2)c2cc(Cl)ccc2[nH]c1=O,NF-kB SEAP reporter activity,[2]; [9],0.157
same,NF-kB SEAP reporter activity,[2]; [10],0.259
